Values without a mark were called inactive. Records with an inconclusive call do not appear. Active and inactive are the calls of the source. Unless noted, calls follow the shape of the dose curve; as a rule, active = well fitted curve in the direction sought with a large enough effect; inconclusive = small, poorly fitted or top-dose-only effect, or another doubt; inactive = no such curve, though single readings can be large; an effect the other way counts as inactive or inconclusive.
Columns and labels:
[1] = molecular target: Cytochrome P450 1A2 (Homo sapiens) (UniProt P05177); experiment: p450-cyp1a2 (AID 410; calls by dose curve; also: potency is read from the fitted curve at half-maximal effect;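 as to activity change, negative = inhibition: -100% = full effect of reference inhibitor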)
Sequence of Cytochrome P450 1A2 (Homo sapiens) (P05177 whole entry, looked up): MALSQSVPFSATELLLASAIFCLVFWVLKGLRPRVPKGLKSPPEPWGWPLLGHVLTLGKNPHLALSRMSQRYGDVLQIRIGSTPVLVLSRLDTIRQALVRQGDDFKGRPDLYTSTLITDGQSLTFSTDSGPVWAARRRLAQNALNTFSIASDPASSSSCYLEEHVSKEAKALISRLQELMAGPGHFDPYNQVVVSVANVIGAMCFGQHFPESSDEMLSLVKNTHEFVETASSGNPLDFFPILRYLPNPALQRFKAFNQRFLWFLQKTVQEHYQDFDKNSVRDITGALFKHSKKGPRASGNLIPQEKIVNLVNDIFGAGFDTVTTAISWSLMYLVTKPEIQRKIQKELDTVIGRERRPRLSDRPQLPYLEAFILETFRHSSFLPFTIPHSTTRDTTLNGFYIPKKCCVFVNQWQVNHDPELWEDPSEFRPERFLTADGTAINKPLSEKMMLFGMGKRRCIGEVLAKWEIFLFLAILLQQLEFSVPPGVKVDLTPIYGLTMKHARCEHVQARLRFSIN
How it was run: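 Human CYP1A2 (20nM) demethylated Luciferin-ME at its Km (100uM) in 100mM KPO4. After 10 min compound preincubation, NADPH regeneration ran the reaction 60 min at room temperature. Luciferin was read by luminescence, normalized to 57 uM furafylline.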

[2] = NFAT Signaling Pathway (AID 444; active = well fitted curve in either direction with a large enough effect, not every such curve was filed as active;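 also: carbachol stimulus at about its EC50 of 1 µM final; % is scaled to controls: 0 for no effect and ±100 for the full control effect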); settings: Jurkat NFAT-bla M1, carbachol, beta-lactamase ratio, 5 h; at 17.2 µM (top of the series) unless noted
How it was run: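 Jurkat cells with NFAT-driven β-lactamase reporter and co-expressed M1 receptor, stimulated with carbachol (final 1 uM, ~EC50), compound titration, 5 h at 37 °C. CCF4 loaded 1 h at RT; 460/530 nm ratio gave %activity and AC50.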

[3] = Stat Signaling Pathway (AID 446; active = well fitted curve in either direction with a large enough effect, not every such curve was filed as active;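 also: ME-180 cervical cancer cells given 40 pM IL-6 alongside compound; SIE-controlled beta-lactamase reporter measured as 460/530 nm FRET emission ratio; % is scaled to controls: 0 for no effect and ±100 for the full control effect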); settings: ME-180 SIE beta-lactamase reporter, IL-6 stimulated, 5 h; at 17.2 µM (top of the series) unless noted
How it was run: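 IL-6/STAT signaling read in ME-180 cells via an SIE beta-lactamase reporter. Stimulus was 40 pM IL-6 (its AC50) for 5 hrs, so both activation and inhibition register.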

[4] = molecular target: Glucocorticoid receptor (Homo sapiens) (UniProt P04150); experiment: GR-GFP Redistribution (AID 450;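 active = compounds whose dose series gives a full or clear partial fitted curve of increased nuclear translocation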; also: potency is read from the fitted curve at half-maximal effect)
Sequence of Glucocorticoid receptor (Homo sapiens) (P04150 whole entry, looked up, the tested form may be a part): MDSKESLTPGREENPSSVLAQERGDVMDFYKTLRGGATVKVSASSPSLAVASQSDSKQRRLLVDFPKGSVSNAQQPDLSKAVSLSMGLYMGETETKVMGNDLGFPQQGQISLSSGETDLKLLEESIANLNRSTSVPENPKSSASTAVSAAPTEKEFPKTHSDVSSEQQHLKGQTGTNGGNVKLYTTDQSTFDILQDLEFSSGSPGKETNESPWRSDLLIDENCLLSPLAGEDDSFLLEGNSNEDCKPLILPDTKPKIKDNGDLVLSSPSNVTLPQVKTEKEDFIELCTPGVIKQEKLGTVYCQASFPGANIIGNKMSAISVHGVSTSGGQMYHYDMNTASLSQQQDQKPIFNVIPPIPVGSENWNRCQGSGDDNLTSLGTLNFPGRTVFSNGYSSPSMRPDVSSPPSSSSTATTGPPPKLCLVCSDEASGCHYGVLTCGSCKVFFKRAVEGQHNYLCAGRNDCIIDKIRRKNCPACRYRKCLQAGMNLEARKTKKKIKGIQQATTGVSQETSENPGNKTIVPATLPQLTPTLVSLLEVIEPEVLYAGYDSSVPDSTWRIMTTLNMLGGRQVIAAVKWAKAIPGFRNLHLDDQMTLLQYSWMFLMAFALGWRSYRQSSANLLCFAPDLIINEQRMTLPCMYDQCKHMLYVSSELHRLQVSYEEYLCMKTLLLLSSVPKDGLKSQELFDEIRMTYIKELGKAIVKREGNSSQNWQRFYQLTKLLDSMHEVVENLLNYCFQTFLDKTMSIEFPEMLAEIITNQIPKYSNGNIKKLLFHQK

[5] = molecular target: Glucocorticoid receptor (Homo sapiens) (UniProt P04150); experiment: GR-EFC Redistribution (AID 451; calls by dose curve; also: potency is read from the fitted curve at half-maximal effect); settings: CHO-K1 GR-EFC translocation, beta-gal luminescence, 2 h
How it was run: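 CHO-K1 cells expressing nuclear EA and GR-ED fragments of b-gal; compounds titrated up to 46 uM final, 2 h at 37 C. GR nuclear translocation read as complemented b-gal luminescence after 1 h RT detection.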

[6] = molecular target: Mitogen-activated protein kinase 10 (Mus musculus) (UniProt Q61831); experiment: JNK3 AlphaScreen Assay (AID 530; active = well fitted curve in either direction with a large enough effect, not every such curve was filed as active;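 also: kinase came from lysate of stimulated human HepG2 cells; signal reports phosphorylation of biotinylated GST-cJun 1-79 at Ser73 with 10 µM ATP; % is scaled to controls: 0 for no effect and ±100 for the full control effect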)
How it was run: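 qHTS format: compounds tested as titrations against IL-1beta/TNF-alpha-activated HepG2 lysate JNK3 with biotin-GST-cJun substrate and 10 uM ATP at room temperature. Loss of anti-phospho-cJun AlphaScreen signal indicates inhibition.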

[7] = molecular target: 3',5'-cyclic-AMP phosphodiesterase 4B (Homo sapiens) (UniProt Q07343); experiment: qHTS Assay for Inhibitors of PDE-IV (AID 607; active = well fitted activation curve with a large enough effect in the main read-out, with a control signal flat, not every such curve was filed as active; also: % of control where 0% means no effect)
Sequence of 3',5'-cyclic-AMP phosphodiesterase 4B (Homo sapiens) (Q07343 whole entry, looked up): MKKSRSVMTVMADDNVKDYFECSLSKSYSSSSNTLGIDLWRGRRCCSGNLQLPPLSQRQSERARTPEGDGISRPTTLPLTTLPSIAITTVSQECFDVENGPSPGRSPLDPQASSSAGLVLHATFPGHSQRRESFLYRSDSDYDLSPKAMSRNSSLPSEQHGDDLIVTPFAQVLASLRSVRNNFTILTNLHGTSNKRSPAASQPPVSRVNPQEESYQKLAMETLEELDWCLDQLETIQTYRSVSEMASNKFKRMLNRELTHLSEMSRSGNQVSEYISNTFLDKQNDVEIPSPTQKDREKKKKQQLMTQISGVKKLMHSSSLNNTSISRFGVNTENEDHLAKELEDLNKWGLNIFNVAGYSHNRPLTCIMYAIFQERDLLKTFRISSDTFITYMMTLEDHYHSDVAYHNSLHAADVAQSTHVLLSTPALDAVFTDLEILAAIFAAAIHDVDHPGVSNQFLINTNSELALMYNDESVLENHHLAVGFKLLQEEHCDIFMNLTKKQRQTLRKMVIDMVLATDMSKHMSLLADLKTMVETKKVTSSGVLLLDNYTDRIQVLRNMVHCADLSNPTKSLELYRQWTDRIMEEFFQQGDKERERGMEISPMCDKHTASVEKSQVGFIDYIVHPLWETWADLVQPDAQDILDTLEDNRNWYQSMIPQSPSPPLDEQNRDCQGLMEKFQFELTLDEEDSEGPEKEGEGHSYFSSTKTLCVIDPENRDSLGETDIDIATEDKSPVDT
How it was run: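 Live HEK293 cells with a modified cyclic nucleotide-gated (CNG) channel report intracellular cAMP via membrane-potential dye fluorescence (ex 535/em 590 nm). Endogenous PDE-IV was targeted. Compounds were tested at up to 22.9 uM final; RO 20-1724 100 uM served as control.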

[8] = Confirmation and Secondary Assay for Modulators of Hemoglobin Beta Chain Splicing at IVS2 654 locus (AID 910);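 also: HeLa cells stably carrying EGFP split by mutant beta-globin IVS2-654 intron; potency is read from the fitted curve at half-maximal effect; potency of activators that raise GFP signal by restoring correct splicing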
How it was run: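 HeLa cells stably expressing EGFP interrupted by β-globin IVS2-654 intron, seeded overnight in Opti-MEM/2% FCS, then treated 2 days at 37 °C. Restored splicing read as total peak GFP intensity per well by laser scanning cytometry (488 nm excitation, 500–520 nm emission); 500 nM antisense PNA as control.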

[9] = qHTS Assay for Identification of Small Molecule Agonists for Hypoxia Response Element Signaling Pathway (AID 914; active = well fitted activation curve with a large enough effect in the signal ratio, with a control signal flat, not every such curve was filed as active; the % refers to the signal ratio; also: % of control where 0% means no effect); settings: ME-180 HRE-bla reporter, beta-lactamase ratio, CoCl2, 17 h; activation: active compounds read high
How it was run: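 HRE-bla ME-180 cells, overnight plating in Opti-MEM with 0.5% dialyzed FBS; cpd titration + EC50 CoCl2, 17 h, 37 degrees Celsius; CCF4 2.5 h RT; 460/530 nm ratio; AC50.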

[10] = qHTS Assay for Identification of Small Molecule Agonists for Thrombopoietin (TPO) Signaling Pathway (AID 917); also: % is scaled to controls: 0 for no effect and ±100 for the full control effect
How it was run: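 Reporter: GpIIb promoter–luciferase in murine Ba/F3 expressing human TPO receptor. Pre-starved of IL-3 overnight; compounds with 26 pM TPO, 24 hrs, 37 C/5% CO2; luminescence read.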

[11] = Confirmation and Secondary Assay for Modulators of Hemoglobin Beta Chain Splicing at IVS2 705 locus (AID 930);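 also: GFP fluorescence per well restored by corrected splicing of the IVS2-705 intron in EGFP; potency is read from the fitted curve at half-maximal effect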
How it was run: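 Read-out: total peak GFP fluorescence per well (488 nm excitation, 500-520 nm emission) by laser-scanning cytometry. Cells: HeLa EGFP-705 splicing reporter, 2 days compound exposure in Optimem/2% FCS.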

[12] = molecular target: Muscarinic acetylcholine receptor M1 (Rattus norvegicus) (UniProt P08482); experiment: qHTS Assay for Antagonists of Acetylcholine Muscarinic M1 Receptor: Kinetic Measurement of Intracellular Calcium Response (AID 943);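 also: Fluo-4 calcium signal as peak divided by basal fluorescence over 4 min; nearly all actives have a fitted effect of over 75% in size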
Sequence of Muscarinic acetylcholine receptor M1 (Rattus norvegicus) (P08482 whole entry, looked up): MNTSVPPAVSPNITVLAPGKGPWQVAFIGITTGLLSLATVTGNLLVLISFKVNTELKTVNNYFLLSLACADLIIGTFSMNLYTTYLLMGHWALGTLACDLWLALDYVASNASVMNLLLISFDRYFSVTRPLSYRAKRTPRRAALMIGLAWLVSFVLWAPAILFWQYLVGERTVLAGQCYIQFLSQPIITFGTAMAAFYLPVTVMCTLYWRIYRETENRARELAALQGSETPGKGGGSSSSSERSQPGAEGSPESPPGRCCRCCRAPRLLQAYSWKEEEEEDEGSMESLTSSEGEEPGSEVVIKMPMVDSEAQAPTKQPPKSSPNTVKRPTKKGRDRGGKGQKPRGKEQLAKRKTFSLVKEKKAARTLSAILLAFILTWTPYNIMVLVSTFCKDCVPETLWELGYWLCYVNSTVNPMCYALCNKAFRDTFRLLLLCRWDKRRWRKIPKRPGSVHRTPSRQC
How it was run: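 CHO cells stably expressing rat M1 were loaded with no-wash Fluo-4 dye for 1 h at 37C, pre-incubated 10 min with compound, then challenged with EC80 carbachol (100 nM final); kinetic calcium read 4 min, peak/basal ratio.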

[13] = molecular target: Pyruvate kinase (Leishmania mexicana) (UniProt Q27686); experiment: qHTS Validation Assay for Inhibitors of Leishmania Mexicana Pyruvate Kinase (AID 945); also: potency is read from the fitted curve at half-maximal effect;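 as to activity change, negative = inhibition: 0% = DMSO only neutral control wells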
Sequence of Pyruvate kinase (Leishmania mexicana) (Q27686 2-499 E452W): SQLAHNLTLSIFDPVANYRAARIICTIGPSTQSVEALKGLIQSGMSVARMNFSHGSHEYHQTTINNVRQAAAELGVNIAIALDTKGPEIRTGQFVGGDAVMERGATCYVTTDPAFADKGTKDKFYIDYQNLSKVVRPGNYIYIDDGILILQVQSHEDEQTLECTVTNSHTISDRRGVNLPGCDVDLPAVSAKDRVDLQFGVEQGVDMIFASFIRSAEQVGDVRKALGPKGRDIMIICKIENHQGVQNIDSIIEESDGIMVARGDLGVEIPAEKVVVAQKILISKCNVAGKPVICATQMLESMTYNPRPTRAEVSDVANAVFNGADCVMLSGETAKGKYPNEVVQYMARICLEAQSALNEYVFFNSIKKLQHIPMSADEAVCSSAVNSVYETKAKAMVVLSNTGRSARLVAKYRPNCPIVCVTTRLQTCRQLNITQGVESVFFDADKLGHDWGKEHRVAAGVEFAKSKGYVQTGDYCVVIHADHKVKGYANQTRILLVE
How it was run: (§1)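 Luminescent ATP detection (PKLight) after a 1 h room-temperature reaction of 0.2 nM LmPYK E451W mutant with 0.5 mM PEP and 0.1 mM ADP at pH 7.2. Activity is normalized to DMSO-only control wells.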

[14] = molecular target: Pyruvate kinase PKM (Homo sapiens) (UniProt P14618); experiment: qHTS Assay for Activators of Human Muscle Pyruvate Kinase (AID 954; active = well fitted curve in the direction sought with a large enough effect, not every such curve was filed as active;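 also: 0% = uninhibited enzyme and -100% = no enzyme or full thiadiazolimine inhibition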)
Sequence of Pyruvate kinase PKM (Homo sapiens) (P14618 whole entry, looked up): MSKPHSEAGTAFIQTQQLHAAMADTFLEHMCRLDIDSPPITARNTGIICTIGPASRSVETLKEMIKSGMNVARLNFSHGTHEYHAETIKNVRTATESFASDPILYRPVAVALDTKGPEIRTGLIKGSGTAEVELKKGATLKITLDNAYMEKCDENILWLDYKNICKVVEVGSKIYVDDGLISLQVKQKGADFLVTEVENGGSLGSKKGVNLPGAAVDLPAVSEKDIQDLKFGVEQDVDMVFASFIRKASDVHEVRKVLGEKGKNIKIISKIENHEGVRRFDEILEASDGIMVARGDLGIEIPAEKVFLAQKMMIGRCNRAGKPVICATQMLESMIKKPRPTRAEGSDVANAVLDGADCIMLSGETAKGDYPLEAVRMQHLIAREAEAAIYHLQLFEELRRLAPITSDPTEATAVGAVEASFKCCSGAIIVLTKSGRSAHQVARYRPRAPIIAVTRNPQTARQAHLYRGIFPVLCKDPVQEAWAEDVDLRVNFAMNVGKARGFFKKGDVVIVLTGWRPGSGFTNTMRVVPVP
How it was run: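 Enzyme was run at intermediate activity so both inhibitors and activators could be detected. ATP formed from ADP and PEP by 0.1 nM human PKM2 during a 1 h room-temperature incubation was quantified by coupled luciferase luminescence.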

[15] = molecular target: Alpha-galactosidase A (Homo sapiens) (UniProt P06280); experiment: Counterscreen for Glucocerebrosidase Inhibitors: qHTS Assay for Human alpha-Galactosidase at pH 4.5 (AID 992); also: 0% is about no effect
Sequence of Alpha-galactosidase A (Homo sapiens) (P06280 whole entry, looked up): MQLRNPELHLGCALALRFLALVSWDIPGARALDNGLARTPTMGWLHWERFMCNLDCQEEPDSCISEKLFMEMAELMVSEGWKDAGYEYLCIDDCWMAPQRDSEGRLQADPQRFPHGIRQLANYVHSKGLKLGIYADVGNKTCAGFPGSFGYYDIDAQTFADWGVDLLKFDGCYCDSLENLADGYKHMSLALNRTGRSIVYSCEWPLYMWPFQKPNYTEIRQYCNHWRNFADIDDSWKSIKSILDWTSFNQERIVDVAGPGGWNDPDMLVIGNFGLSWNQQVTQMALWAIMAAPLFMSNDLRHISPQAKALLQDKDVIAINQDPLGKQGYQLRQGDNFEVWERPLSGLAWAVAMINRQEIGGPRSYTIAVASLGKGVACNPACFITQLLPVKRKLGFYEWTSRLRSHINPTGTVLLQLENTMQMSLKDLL
How it was run: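 Read-out is 4-methylumbelliferone fluorescence (365 nm excitation, 440 nm emission) after a pH 10 NaOH/glycine stop. Reactions held 2 nM enzyme and 80 uM substrate at pH 4.5 for 20 min at room temperature.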

[16] = molecular target: Cytochrome P450 3A4 (Homo sapiens) (UniProt P08684); experiment: qHTS Assay for Activators of Cytochrome P450 3A4 (AID 885); also: nearly all actives have a fitted effect of over 65% in size
Sequence of Cytochrome P450 3A4 (Homo sapiens) (P08684 whole entry, looked up): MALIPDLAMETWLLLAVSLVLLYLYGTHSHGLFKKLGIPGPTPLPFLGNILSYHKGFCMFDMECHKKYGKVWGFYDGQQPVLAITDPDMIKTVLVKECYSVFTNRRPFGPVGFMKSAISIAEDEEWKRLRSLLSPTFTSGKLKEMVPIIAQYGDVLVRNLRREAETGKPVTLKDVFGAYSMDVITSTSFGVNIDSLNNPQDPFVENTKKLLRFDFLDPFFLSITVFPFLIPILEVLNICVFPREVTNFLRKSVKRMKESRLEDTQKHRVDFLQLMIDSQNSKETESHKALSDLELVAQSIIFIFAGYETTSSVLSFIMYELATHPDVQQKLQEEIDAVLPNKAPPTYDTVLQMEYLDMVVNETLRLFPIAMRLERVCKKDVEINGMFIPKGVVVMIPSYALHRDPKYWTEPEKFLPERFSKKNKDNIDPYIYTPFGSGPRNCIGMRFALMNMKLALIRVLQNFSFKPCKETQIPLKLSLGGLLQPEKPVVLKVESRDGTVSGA
How it was run: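 Quantitative HTS format: compounds preincubated with 20nM human CYP3A4 and Luciferin-PPXE substrate at KM, reaction started by NADPH regeneration, stopped after 60 min, luciferase luminescence read 20 min later.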

[17] = molecular target: Pyruvate kinase PKM (Homo sapiens) (UniProt P14618); experiment: qHTS Assay for Inhibitors of Human Muscle Pyruvate Kinase (AID 958)
How it was run: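 PKM2, human, >95% pure, 0.1 nM; PEP 0.5 mM (Km), ADP 0.1 mM; 50 mM imidazole pH 7.2, 50 mM KCl, 0.01% Tween 20, 0.05% BSA; 1 h RT; luciferase luminescence readout.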

[18] = molecular target: Pyruvate kinase (Leishmania mexicana) (UniProt Q27686); experiment: qHTS Validation Assay for Activators of Leishmania Mexicana Pyruvate Kinase (AID 959)
How it was run: as §1

[19] = molecular target: alpha-glucosidase (Oryza sativa, rice) (UniProt Q653V4); experiment: Counterscreen for Glucocerebrosidase Inhibitors: qHTS Assay for Rice alpha-Glucosidase at pH 5.0 (AID 997);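 also: 0% = full activity with enzyme and -100% = basal without enzyme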
How it was run: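 Rice alpha-glucosidase (4 nM final) with 400 uM 4-methylumbelliferyl-alpha-D-glucopyranoside in citrate buffer pH 5.0, 20 min at room temperature, stopped at pH 10; fluorescence 365/440 nm, compounds 0.7 nM–77 uM, AC50 from Hill fits.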

[20] = AP1 Signaling Pathway (AID 357; active = well fitted curve in either direction with a large enough effect, not every such curve was filed as active); settings: ME-180 AP-1-bla reporter, EGF-induced, beta-lactamase ratio, 5 h; at 17.2 µM (top of the series) unless noted
How it was run: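 AP-1-bla ME-180 cells, Opti-MEM + 0.5% dialyzed FBS, plated overnight 37 °C. Cpd titration + EC50 EGF, 5 h 37 °C. CCF4 2.5 h RT; ex 405, em 460/530 ratio → %activity, AC50.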

[21] = molecular target: Guanine nucleotide-binding protein G(i) subunit alpha-1 (Homo sapiens) (UniProt P63096); experiment: qHTS Assay for Inhibitors of RGS12 GoLoco Motif Activity (Green Fluorophore) (AID 879);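 also: 0% = labeled peptide with Gαi1 and full inhibition = labeled peptide alone without protein; negative values mean loss of peptide binding seen as reduced polarization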
Sequence of Guanine nucleotide-binding protein G(i) subunit alpha-1 (Homo sapiens) (P63096 whole entry, looked up): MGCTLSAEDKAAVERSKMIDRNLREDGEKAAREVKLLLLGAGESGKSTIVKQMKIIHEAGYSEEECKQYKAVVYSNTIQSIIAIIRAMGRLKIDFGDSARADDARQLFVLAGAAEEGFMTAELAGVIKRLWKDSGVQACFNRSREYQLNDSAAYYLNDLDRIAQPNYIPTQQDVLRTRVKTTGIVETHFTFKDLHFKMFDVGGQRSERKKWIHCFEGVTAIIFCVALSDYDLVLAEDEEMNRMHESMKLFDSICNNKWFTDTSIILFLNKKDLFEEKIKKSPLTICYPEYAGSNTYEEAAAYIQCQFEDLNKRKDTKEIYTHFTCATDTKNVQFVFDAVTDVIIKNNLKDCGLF
How it was run: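 Fluorescence polarization assay: 50 nM Gαi1 with 10 nM FITC-labeled RGS12 GoLoco peptide in 10 mM Tris pH 7.5, 150 mM NaCl, 0.1 mM GDP, 0.05% NP40, 10 min at room temperature with compound.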

[22] = qHTS Assay for Identification of Small Molecule Antagonists for NFkB Signaling Pathway (AID 895; active = well fitted inhibition curve with a large enough effect in the signal ratio, with a control signal flat, not every such curve was filed as active; the % refers to the signal ratio; also: potency is read from the fitted curve at half-maximal effect)
How it was run: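 ME-180 NFkB-bla cells (beta-lactamase under NFkB response element), plated overnight, treated with compound then 10 pM TNF alpha (about EC50) for 5 hrs at 37 C. LiveBLAzer FRET read at 460/530 nm emission, 405 nm excitation.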

SMILES: OC[C@@H]1O[C@@H](n2cnc3cncnc32)[C@@H](O)[C@H]1O
- Potency [1]: inactive
- activity change, negative = inhibition [2]: -10.9% [at 38 µM]
- activity, negative = inhibition [3]: -14.6% [at 38 µM]
- Potency [4]: > 46 µM
- Potency [5]: > 46 µM
- Potency [6]: inactive
- Potency [7]: inactive
- Potency [8]: 5.01 µM (active)
- activation [9]: 4.26%
- Potency [10]: inactive
- Potency [11]: 12.6 µM (active)
- Potency [12]: inactive
- Potency [13]: inactive
- outcome [14]: inactive
- outcome [15]: inactive

SMILES: Oc1cc(O)cc(/C=C\c2ccc(O)c(O)c2)c1
- Potency [1]: 5.01 µM (active)
- activity change, negative = inhibition [2]: 5.18% [at 38 µM]
- Potency [4]: > 46 µM
- Potency [5]: > 46 µM
- Potency [6]: inactive
- Potency [7]: inactive
- Potency [16]: inactive
- Potency [13]: 1.26 µM (active)
- outcome [14]: inactive
- Potency [17]: 2.51 µM (active)
- Potency [18]: inactive
- outcome [15]: inactive
- outcome [19]: inactive

SMILES: Clc1ccc2nc(N3CCNCC3)nc(-c3ccccc3)c2c1
- activity change, negative = inhibition [20]: 28.9%
- Potency [4]: > 20.6 µM

SMILES: C[C@H](N)C1CCC(C(=O)Nc2ccncc2)CC1 (stereo not given in full)
- Potency [1]: inactive
- activity change, negative = inhibition [2]: 3.2% [at 38 µM]
- activity, negative = inhibition [3]: -8.56% [at 38 µM]
- Potency [4]: > 46 µM
- Potency [5]: > 46 µM
- Potency [6]: inactive
- Potency [7]: inactive
- outcome [21]: inactive
- Potency [22]: 7.94 µM (active)
- Potency [13]: inactive
- outcome [14]: inactive
- outcome [15]: inactive

SMILES: Cc1cc(C)c(C#N)c(SCc2[nH]nc3c2C(c2ccccc2)C(C#N)=C(N)O3)n1 (stereo not given)
- activity change, negative = inhibition [20]: -21.7%
- Potency [4]: > 20.6 µM
- activation [9]: -8.62%
